Source: PubChem BioAssay (NCATS)
Records with an inconclusive call do not appear. Calls of active or inactive are those of the source. Unless noted, calls follow the shape of the dose curve; as a rule, active = well fitted curve in the direction sought with a large enough effect; inconclusive = small, poorly fitted or top-dose-only effect, or another doubt; inactive = no such curve, though single readings can be large; an effect the other way counts as inactive or inconclusive.

Legend:
[1] = biological target: Glucocorticoid receptor (Homo sapiens) (UniProt P04150); test: GR-GFP Redistribution (AID 450;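 active = compounds whose dose series gives a full or clear partial fitted curve of increased nuclear translocation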; also: potency is read from the fitted curve at half-maximal effect); conditions: U2OS GR-GFP nuclear translocation, laser cytometry, 2 h
Chain of Glucocorticoid receptor (Homo sapiens) (P04150 whole entry, looked up): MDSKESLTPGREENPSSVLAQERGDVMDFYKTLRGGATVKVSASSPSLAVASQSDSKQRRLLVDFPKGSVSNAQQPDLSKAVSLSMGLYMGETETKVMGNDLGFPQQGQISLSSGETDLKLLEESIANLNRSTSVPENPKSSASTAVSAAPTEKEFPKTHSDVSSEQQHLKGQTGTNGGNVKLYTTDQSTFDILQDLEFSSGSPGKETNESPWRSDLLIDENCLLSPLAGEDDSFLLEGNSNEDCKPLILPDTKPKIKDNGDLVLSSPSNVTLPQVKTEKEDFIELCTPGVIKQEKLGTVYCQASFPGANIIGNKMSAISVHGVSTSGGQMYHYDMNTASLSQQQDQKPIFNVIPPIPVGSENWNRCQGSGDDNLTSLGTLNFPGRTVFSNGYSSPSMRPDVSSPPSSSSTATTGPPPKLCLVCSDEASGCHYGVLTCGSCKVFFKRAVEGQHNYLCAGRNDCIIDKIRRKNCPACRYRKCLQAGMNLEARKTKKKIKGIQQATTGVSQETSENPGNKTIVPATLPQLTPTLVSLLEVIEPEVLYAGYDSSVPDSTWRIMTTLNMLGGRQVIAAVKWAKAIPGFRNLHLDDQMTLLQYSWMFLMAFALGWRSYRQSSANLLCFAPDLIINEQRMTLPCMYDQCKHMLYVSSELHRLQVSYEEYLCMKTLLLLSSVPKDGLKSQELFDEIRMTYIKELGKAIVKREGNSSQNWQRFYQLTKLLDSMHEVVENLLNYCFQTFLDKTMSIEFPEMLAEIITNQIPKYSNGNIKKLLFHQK

[2] = biological target: Cytochrome P450 2D6 (Homo sapiens) (UniProt P10635); test: qHTS Assay for Inhibitors and Substrates of Cytochrome P450 2D6 (AID 891); conditions: recombinant CYP2D6, luciferin-ME EGE luminescence; series mostly up to 57.1 µM;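 also: luciferin methyl ether substrate demethylated by CYP2D6 with NADPH regeneration; % is scaled to controls: 0 for no effect and ±100 for the full control effect; nearly all actives have a fitted effect of over 60% in size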
Outline: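 Human CYP2D6 (5 nM) with 30 uM Luciferin-ME EGE (at Km) in 100 mM KPO4, compound preincubated 10 min, then NADPH regeneration system for 60 min at room temperature. Luciferin read by luminescence; normalized to 1.43 uM quinidine.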

[3] = biological target: Cytochrome P450 2C19 (Homo sapiens) (UniProt P33261); test: qHTS Assay for Inhibitors and Substrates of Cytochrome P450 2C19 (AID 899); conditions: recombinant CYP2C19, luciferin-H EGE luminescence; series mostly up to 57.1 µM; also: % is scaled to controls: 0 for no effect and ±100 for the full control effect; nearly all actives have a fitted effect of over 60% in size
Chain of Cytochrome P450 2C19 (Homo sapiens) (P33261 whole entry, looked up): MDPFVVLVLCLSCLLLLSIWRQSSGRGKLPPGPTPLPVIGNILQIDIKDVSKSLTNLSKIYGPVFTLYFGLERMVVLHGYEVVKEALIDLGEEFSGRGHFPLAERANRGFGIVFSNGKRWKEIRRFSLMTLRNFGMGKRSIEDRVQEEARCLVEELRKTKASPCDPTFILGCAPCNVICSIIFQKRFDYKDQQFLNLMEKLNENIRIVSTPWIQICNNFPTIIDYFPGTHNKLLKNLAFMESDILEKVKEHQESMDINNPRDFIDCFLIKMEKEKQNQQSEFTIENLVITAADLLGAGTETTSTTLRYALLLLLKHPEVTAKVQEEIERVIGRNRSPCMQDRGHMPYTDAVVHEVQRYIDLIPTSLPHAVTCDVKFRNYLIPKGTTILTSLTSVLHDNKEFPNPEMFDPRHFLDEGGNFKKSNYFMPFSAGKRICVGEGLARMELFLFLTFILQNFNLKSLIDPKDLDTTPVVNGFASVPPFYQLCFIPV
Outline: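 Signal comes from luciferase acting on luciferin released by CYP2C19-mediated hydroxylation of Luciferin-H EGE, 10uM (KM). Assay mix: 5nM enzyme, 50mM KPO4; 60 min at 37C with NADPH regeneration. Data normalized against 57uM ketoconazole.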

[4] = Confirmation and Secondary Assay for Modulators of Hemoglobin Beta Chain Splicing at IVS2 654 locus (AID 910); conditions: HeLa EGFP-654 splicing reporter, GFP fluorescence, 48 h; series mostly up to 46.1 µM;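 also: HeLa cells stably carrying EGFP split by mutant beta-globin IVS2-654 intron; % of control where 0% means no effect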
Outline: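 HeLa cells stably expressing EGFP interrupted by β-globin IVS2-654 intron, seeded overnight in Opti-MEM/2% FCS, then treated 2 days at 37 °C. Restored splicing read as total peak GFP intensity per well by laser scanning cytometry (488 nm excitation, 500–520 nm emission); 500 nM antisense PNA as control.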

[5] = Confirmation and Secondary Assay for Modulators of Hemoglobin Beta Chain Splicing at IVS2 705 locus (AID 930); conditions: HeLa EGFP-705 splicing reporter, GFP fluorescence, 48 h; series mostly up to 46.1 µM;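 also: HeLa cells stably expressing the EGFP-705 splicing reporter; GFP fluorescence per well restored by corrected splicing of the IVS2-705 intron in EGFP; % of control where 0% means no effect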
Outline: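 Fluorescence gain (488 nm laser, 500-520 nm PMT) reflects restored correct splicing of a mutant IVS2-705 intron inside EGFP in stably transfected HeLa cells after 2-day compound treatment.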

[6] = Primary qHTS for inhibitors of MERS-S pseudo-typed particle cell entry (AID 1479149; calls by dose curve; also: nearly all actives have a fitted effect of over 60% in size); conditions: MERS-S pseudotyped particle entry, luciferase; series mostly up to 57.1 µM
[7] = Cell Proliferation Assay against the TMD8 Cell Line (AID 651645); conditions: TMD8 DLBCL cell line proliferation/viability; at 46.1 µM (top of the series);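 also: cells exposed to compound for 48 h before reading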
Outline: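 Luminescent ATP read-out (CellTiter-Glo, 15 min RT) after 48 h compound exposure of log-growing TMD8 cells at 37C; percent activity scaled between DMSO as 100% and 9.2 uM bortezomib final as 0%.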

[8] = Cell Proliferation Assay against the HBL1 Cell Line (AID 651646); conditions: HBL1 DLBCL cells; at 46.1 µM (top of the series);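 also: cells exposed to compound for 48 h before reading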
Outline: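 HBL1 ABC DLBCL cells, 500/well in RPMI with 5% FBS, treated for 48 h at 37C. Viability read by CellTiter-Glo luminescence, normalized to DMSO as 100% and 9.2 uM bortezomib as 0%.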

[9] = Cell Proliferation Assay against the TMD8 Cell Line (Caspase readout at 8 hrs) (AID 651713); conditions: TMD8 lymphoma cells, caspase activation luminescence; also: potency is read from the fitted curve at half-maximal effect
Outline: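 TMD8 cells in RPMI plus 5% FBS were treated with compound for 8 h at 37C. Caspase 3/7 activation was read by Caspase-Glo luminescence. Percent activity was scaled from DMSO (0%) to 9.2 uM bortezomib final (100%).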

[10] = biological target: Calcium and integrin-binding protein 1 (Homo sapiens) (UniProt Q99828); test: Confirmatory qHTS for Identification of Calcium Integrin Binding Protein 1 (CIB1) Competitor (AID 1508617); conditions: CIB1 binding competition assay, biochemical qHTS; also: potency is read from the fitted curve at half-maximal effect; nearly all actives have a fitted effect of over 65% in size
Chain of Calcium and integrin-binding protein 1 (Homo sapiens) (Q99828 whole entry, looked up): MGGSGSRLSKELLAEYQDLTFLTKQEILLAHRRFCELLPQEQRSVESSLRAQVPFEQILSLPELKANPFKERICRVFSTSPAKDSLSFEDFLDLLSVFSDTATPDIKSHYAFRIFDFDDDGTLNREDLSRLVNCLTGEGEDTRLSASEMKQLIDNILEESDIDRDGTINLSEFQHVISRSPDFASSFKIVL
Outline: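 Binding competition between test compounds and fluorescent alphaIIb peptide for 1 uM CIB1-GST is monitored by FP at 480/540 nm. Final compound range is up to 114 uM; unlabeled peptide serves as reference competitor.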

[11] = biological target: ATP-dependent DNA helicase Q1 (Homo sapiens) (UniProt P46063); test: qHTS Validation Assay for Inhibitors of RecQ-Like Dna Helicase 1 (RECQ1) (AID 2353); conditions: recombinant RECQ1 helicase DNA unwinding assay; series mostly up to 25.6 µM;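 also: plate controls were DMSO vehicle for no effect and enzyme-free control for full effect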
Chain of ATP-dependent DNA helicase Q1 (Homo sapiens) (P46063 whole entry, looked up): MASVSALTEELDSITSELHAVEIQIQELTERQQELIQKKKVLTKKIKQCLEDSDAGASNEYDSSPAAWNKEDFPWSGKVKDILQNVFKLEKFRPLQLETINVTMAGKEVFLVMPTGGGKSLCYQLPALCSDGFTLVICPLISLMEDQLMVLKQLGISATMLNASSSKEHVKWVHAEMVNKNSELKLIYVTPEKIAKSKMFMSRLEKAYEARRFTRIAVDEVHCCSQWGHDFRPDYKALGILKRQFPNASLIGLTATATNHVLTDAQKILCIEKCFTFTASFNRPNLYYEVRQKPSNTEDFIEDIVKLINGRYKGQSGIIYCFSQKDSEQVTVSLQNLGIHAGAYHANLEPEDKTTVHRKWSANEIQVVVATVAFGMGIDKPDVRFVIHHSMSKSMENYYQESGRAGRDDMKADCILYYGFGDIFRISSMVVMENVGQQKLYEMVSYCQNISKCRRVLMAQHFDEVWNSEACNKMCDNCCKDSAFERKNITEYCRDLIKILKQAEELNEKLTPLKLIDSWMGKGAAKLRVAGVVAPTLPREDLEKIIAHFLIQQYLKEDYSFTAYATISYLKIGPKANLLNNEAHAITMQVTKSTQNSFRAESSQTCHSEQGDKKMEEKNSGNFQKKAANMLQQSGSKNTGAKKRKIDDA
Outline: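 50 nM RECQ1T1 preincubated 15 min with compound in Tris pH 8.0 buffer with MgCl2, DTT, Tween-20 and 2.5 ug/ml poly(dI-dC); started with 200 nM TAMRA/BHQ-2 forked duplex and 2 mM ATP. Unwinding read as fluorescence (525/598 nm), two reads 2 h apart.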

[12] = Validation screen for inhibitors of Lassa infection (AID 463096; calls by dose curve; also: % is scaled to controls: 0 for no effect and ±100 for the full control effect); conditions: Lassa virus infection, cell-based; series mostly up to 46.1 µM
[13] = Validation screen for small molecules that induce DNA re-replication in MCF 10A normal breast cells (AID 463097); conditions: MCF 10A cells, DNA re-replication phenotype imaging; series mostly up to 46.1 µM; also: 0% is about no effect; nearly all actives have a fitted effect of over 60% in size
Outline: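 250 MCF 10A cells/well; compound pin-transferred; 48 hr, 37 C, 5% CO2; Hoechst 40 min; imaged 405/500-530 nm. Hits = more high-intensity nuclei.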

[14] = Quantitative high throughput screen for delayed death inhibitors of the malarial parasite plastid, 96 hour incubation (AID 488745); conditions: Plasmodium falciparum growth; series mostly up to 28.7 µM; also: % is scaled to controls: 0 for no effect and ±100 for the full control effect; nearly all actives have a fitted effect of over 70% in size
Outline: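 Luciferase-expressing P. falciparum in erythrocytes (2% hematocrit, 0.1% parasitemia) incubated with compound for 96 h at 37 C, 5% CO2, in RPMI 1640 with 0.5% Albumax. Growth inhibition read as decreased luminescence.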

[15] = Quantitative high throughput screen for delayed death inhibitors of the malarial parasite plastid, 48 hour incubation (AID 488752); conditions: Plasmodium falciparum growth; series mostly up to 28.7 µM; also: % is scaled to controls: 0 for no effect and ±100 for the full control effect; nearly all actives have a fitted effect of over 65% in size
Outline: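 Erythrocytes infected with firefly luciferase-expressing P. falciparum (2% hematocrit, 0.1% parasitemia) cultured with compound for 48 h at 37 C, 5% CO2, in RPMI 1640/0.5% Albumax. Growth inhibition read as loss of luminescence.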

[16] = biological target: M-phase phosphoprotein 8 (Homo sapiens) (UniProt Q99549); test: qHTS Validation Assay for Inhibitors for MPP8 Chromodomain Interactions with Methylated Histone Tails (AID 488949); conditions: AlphaScreen MPP8 binding to H3K9me3 peptide; series mostly up to 114 µM;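 also: AlphaScreen signal from MPP8 chromodomain bound to biotinylated H3K9me3 peptide; top concentration of the series differs between compounds; % is scaled to controls: 0 for no effect and ±100 for the full control effect; nearly all actives have a fitted effect of over 55% in size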
Chain of M-phase phosphoprotein 8 (Homo sapiens) (Q99549 whole entry, looked up): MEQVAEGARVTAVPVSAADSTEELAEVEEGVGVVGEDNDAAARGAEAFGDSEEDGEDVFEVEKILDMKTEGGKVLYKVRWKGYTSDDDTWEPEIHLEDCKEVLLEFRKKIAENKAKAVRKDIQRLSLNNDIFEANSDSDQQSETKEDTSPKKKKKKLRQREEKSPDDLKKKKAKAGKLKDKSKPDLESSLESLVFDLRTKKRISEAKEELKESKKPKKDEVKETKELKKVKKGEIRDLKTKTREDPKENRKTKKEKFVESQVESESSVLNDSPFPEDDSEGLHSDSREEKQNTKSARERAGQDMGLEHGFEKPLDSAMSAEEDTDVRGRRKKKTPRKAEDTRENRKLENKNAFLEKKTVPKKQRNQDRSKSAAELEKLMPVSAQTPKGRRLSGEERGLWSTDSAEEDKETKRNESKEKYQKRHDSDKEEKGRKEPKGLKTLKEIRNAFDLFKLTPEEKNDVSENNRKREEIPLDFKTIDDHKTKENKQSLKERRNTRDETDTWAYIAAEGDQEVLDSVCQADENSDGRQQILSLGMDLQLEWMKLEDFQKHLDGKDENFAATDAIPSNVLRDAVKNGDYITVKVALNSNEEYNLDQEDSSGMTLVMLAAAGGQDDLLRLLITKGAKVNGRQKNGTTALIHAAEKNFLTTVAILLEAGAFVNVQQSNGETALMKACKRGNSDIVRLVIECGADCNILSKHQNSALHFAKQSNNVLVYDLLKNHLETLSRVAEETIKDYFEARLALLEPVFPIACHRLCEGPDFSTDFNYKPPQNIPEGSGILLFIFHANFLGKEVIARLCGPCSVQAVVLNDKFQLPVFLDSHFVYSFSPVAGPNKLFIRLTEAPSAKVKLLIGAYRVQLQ
Outline: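 AlphaScreen read-out: streptavidin donor and nickel chelate acceptor beads (final 10 ug/mL), 30 min in the dark at RT. Complex of 50 nM MPP8 and 50 nM b-H3(1-18)K9me3 peptide had been exposed to compounds for 30 min beforehand.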

[17] = biological target: Transient receptor potential cation channel subfamily V member 1 (Homo sapiens) (UniProt Q8NER1); test: HTS Assay for Compounds that Act as Enhancers of the Vanilloid Receptor 1 (AID 488979); conditions: TRPV1-expressing cells, enhancer of channel activity; series mostly up to 41.7 µM; also: 0% is about no effect
Chain of Transient receptor potential cation channel subfamily V member 1 (Homo sapiens) (Q8NER1 whole entry, looked up): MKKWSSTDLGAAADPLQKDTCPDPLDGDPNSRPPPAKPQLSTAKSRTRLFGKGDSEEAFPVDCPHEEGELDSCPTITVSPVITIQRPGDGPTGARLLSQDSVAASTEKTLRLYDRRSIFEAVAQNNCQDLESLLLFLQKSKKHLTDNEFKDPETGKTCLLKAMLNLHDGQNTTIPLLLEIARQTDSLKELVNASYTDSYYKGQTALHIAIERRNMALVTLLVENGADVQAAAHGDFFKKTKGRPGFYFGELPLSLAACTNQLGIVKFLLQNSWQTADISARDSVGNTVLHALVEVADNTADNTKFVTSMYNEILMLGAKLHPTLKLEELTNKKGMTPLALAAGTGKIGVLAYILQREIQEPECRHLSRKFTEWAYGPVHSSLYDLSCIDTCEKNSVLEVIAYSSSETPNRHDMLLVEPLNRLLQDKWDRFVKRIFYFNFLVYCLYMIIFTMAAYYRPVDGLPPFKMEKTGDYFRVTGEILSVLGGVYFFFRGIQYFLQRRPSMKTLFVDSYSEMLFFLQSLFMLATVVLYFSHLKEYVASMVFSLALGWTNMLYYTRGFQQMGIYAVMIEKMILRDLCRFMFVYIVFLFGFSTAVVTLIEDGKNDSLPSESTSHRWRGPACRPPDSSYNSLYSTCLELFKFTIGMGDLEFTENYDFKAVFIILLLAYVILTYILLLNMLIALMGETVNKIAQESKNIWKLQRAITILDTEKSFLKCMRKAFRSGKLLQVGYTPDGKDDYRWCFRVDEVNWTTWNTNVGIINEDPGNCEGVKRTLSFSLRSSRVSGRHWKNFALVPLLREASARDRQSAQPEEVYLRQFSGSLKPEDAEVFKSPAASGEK
Outline: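 TRPV1 cells loaded with Fluo-8 calcium dye; compound added and Ca2+ signal (ex 480/em 520 nm) followed 3 min, then capsaicin at EC20 added and read 2 more min to detect enhancement.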

[18] = biological target: Thyrotropin receptor (Homo sapiens) (UniProt P16473); test: qHTS Assay for Antagonists of the Thyroid Stimulating Hormone Receptor (AID 488980); conditions: TSHR-expressing cells, cAMP antagonist read-out; series mostly up to 57.5 µM; also: 0% is about no effect
Chain of Thyrotropin receptor (Homo sapiens) (P16473 whole entry, looked up): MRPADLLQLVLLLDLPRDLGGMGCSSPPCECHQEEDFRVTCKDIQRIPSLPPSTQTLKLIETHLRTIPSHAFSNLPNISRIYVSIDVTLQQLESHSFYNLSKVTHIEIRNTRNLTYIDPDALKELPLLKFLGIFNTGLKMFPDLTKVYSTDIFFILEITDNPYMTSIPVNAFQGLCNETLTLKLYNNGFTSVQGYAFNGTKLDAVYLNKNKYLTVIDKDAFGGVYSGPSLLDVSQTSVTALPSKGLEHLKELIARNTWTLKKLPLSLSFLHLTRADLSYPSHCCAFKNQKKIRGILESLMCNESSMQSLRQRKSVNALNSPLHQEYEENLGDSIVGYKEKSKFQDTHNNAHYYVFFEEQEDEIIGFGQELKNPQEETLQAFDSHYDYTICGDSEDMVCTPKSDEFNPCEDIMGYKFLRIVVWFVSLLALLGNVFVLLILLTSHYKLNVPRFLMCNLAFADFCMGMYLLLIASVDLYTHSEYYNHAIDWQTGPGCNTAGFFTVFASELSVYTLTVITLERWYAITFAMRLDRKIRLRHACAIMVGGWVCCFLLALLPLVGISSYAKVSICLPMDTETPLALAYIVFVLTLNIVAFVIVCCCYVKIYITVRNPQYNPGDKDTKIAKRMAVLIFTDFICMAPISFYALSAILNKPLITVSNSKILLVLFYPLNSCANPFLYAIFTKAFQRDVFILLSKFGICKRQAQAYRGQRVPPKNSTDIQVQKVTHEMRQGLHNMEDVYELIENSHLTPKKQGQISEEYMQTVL
Outline: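 TSHR-HEK293 cells; 70 uM RO 20-1724 PDE inhibitor; compound + EC80 TSH (4 nM final); anti-cAMP cryptate antibody/cAMP-d2 in lysis buffer, 30 min RT; HTRF 665/620 nm read.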

[19] = biological target: Thyrotropin-releasing hormone receptor (Homo sapiens) (UniProt P34981); test: qHTS for Small Molecule Agonists and Allosteric Enhancers of Human TRH Receptor: Validation Screen for Agonists (AID 493127;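 active = calcium activation more than 3 SD above the typical response in the agonist read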; also: 0% is about no effect); conditions: TRH receptor agonist cell assay; at 2 µM; stronger effect = higher value
Chain of Thyrotropin-releasing hormone receptor (Homo sapiens) (P34981 whole entry, looked up): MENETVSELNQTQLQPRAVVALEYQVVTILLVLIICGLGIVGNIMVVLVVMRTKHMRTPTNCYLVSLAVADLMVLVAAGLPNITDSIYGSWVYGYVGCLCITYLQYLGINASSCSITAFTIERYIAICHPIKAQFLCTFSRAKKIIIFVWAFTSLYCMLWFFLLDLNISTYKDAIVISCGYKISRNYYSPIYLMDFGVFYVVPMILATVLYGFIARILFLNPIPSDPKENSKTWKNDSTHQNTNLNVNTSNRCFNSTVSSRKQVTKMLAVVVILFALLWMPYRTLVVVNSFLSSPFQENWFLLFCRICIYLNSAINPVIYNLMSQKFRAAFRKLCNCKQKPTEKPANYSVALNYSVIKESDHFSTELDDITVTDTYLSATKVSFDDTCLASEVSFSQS
Outline: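 TRHR cells loaded with fluo-8 calcium dye; FDSS kinetic fluorescence (Ex 480/Em 530) read at 1 s/cycle after 23 nL compound addition. Agonist-mode calcium response recorded before the 10 nM TRH (EC20) addition.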

[20] = Validation screen for small molecules that induce DNA re-replication in SW480 colon adenocarcinoma cells (AID 504364); conditions: DNA re-replication phenotype (high-content imaging); series mostly up to 46.1 µM; also: 0% is about no effect
Outline: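 SW480 cells (250/well) exposed 48 h at 37 C, 5% CO2, then Hoechst-stained 40 min. Nuclear DNA content imaged by fluorescence scanning (405 nm excitation, 500-530 nm emission); re-replication scored as increased nuclei with elevated intensity.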

CN(C)[C@@H]1C(=O)C(C(N)=O)=C(O)[C@]2(O)C(=O)C3=C(O)c4c(O)cccc4[C@@](C)(O)[C@@H]3C[C@@H]12
inactive: Potency [1] > 46 µM | Potency [2] | Potency [3]

CN(C)C1C(=O)C(C(N)=O)=C(O)[C@@]2(O)C(=O)C3=C(O)c4c(O)ccc(Cl)c4[C@](C)(O)C3CC12 (stereo not given in full)
inactive: Potency [4] | Potency [5]

C=C(C)[C@@H]1CCC(C)=C[C@H]1c1c(O)cc(CCCCC)cc1O
inactive: Potency [6]

COC(=O)[C@]12CCC(C)(C)C[C@H]1[C@H]1C(=O)C=C3[C@@]4(C)C=C(C#N)C(=O)C(C)(C)[C@@H]4CC[C@@]3(C)[C@]1(C)CC2
1.52%: viability, percent of control [8]
0.135%: viability (% of control) [7]
active: Potency [9] 0.662 µM | Potency [10] 10 µM

CCCN1CCC[C@@H](c2cccc(C#N)c2)C1
inactive: outcome [11] | Potency [12] | Potency [13] | Potency [14] | Potency [15] | Potency [16] | outcome [17] | outcome [18] | activation [19] 1.31% | outcome [20]

C=CCN1CC[C@@]2(C)c3cc(O)ccc3CC1[C@@H]2C
inactive: outcome [11] | Potency [12] | Potency [13] | Potency [14] | Potency [15] | Potency [16] | outcome [17] | outcome [18] | activation [19] 1.19% | outcome [20]
